Experimental data as given in the supplement of paper PMC10849652.
Targets with a hit are over-represented here; the source holds about 8,800 in all. About 0.5% of all pairs of compound and target were hits.

How the values were obtained:
Test in all cases: log2 fold change, soluble protein after heating vs DMSO (PISA); higher = thermal stabilisation; K562 lysate, 10 uM; active = over 0.2 and 3.5 SD of the protein, either way, in both replicates (recomputed)
[1] = compound: C1=CC=C(C=C1)[C@H](COC2=CC3=C(C=C2)NC(=O)N3)NC(=O)C4=CC=CN(C4=O)CC5=CC(=C(C=C5)F)F
How it was run: (§1)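 A 30 min treatment with 10 μM compound was applied to crude K562 extract at 1 mg/mL protein in PBS pH 7.4 with 1 mM MgCl2. Heating for 3 min spanned 48°C-58°C, after which aliquots were pooled, adjusted to 0.5% NP-40 at 4°C and spun at 21,000xg for 90 min. TMTpro 16plex LC-MS/MS of the supernatant, with channel sums equalised, gave values recorded as log-two fold change in thermal stability against solvent controls, from duplicates.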

[2] = compound: CC1=C(SC2=C1C(=N[C@H](C3=NN=C(N32)C)CC(=O)N)C4=CC=C(C=C4)Cl)C
How it was run: as §1

[3] = compound: CC1=C2C(=CC=C1)N=C(N(C2=O)C3=CC=CC=C3C)CN4C=NC5=C(N=CN=C54)N
How it was run: as §1

[4] = compound: Cc1sc2c(c1C)C(c1ccc(Cl)cc1)=N[C@@H](CC(=O)OC(C)(C)C)c1nnc(C)n1-2
How it was run: as §1

[5] = compound: c1ccc([C@@H]2C[C@H]2NC2CCNCC2)cc1
How it was run: as §1

Measured: log2 fold change

TERF2IP (UniProt Q9NYB0)
UniProt Q9NYB0, sequence (Q9NYB0 whole entry, looked up): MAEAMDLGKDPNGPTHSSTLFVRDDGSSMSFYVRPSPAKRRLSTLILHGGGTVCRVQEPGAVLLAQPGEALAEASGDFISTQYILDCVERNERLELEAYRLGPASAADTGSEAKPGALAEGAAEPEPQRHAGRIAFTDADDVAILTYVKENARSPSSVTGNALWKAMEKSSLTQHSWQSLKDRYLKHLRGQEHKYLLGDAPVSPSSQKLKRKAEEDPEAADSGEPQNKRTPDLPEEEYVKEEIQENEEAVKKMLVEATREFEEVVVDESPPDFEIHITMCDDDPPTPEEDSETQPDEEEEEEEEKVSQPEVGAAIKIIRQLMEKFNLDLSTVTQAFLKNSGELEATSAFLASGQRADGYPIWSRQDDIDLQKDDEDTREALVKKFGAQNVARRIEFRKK
inactive: [1] 0.023 | [2] -0.006 | [3] -0.077 | [4] -0.03 | [5] 0.116

TUBE1 (UniProt Q9UJT0)
UniProt Q9UJT0, sequence (Q9UJT0 whole entry, looked up): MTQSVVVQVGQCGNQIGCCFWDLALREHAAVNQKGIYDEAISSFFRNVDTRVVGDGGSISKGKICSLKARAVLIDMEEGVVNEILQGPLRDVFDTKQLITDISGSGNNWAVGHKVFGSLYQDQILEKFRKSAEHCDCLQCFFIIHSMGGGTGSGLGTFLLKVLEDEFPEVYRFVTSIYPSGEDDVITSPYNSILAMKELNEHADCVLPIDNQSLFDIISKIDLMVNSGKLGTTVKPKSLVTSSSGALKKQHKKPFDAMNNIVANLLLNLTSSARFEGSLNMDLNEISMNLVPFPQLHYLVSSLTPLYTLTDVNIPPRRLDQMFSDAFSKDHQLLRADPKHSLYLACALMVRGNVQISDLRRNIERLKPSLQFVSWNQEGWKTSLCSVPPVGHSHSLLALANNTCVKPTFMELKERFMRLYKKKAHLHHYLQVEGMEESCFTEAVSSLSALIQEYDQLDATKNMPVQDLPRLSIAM
inactive: [1] -0.019 | [2] 0.003 | [3] 0.019 | [4] -0.064 | [5] 0.107

TROAP (UniProt Q12815)
UniProt Q12815, sequence (Q12815 whole entry, looked up): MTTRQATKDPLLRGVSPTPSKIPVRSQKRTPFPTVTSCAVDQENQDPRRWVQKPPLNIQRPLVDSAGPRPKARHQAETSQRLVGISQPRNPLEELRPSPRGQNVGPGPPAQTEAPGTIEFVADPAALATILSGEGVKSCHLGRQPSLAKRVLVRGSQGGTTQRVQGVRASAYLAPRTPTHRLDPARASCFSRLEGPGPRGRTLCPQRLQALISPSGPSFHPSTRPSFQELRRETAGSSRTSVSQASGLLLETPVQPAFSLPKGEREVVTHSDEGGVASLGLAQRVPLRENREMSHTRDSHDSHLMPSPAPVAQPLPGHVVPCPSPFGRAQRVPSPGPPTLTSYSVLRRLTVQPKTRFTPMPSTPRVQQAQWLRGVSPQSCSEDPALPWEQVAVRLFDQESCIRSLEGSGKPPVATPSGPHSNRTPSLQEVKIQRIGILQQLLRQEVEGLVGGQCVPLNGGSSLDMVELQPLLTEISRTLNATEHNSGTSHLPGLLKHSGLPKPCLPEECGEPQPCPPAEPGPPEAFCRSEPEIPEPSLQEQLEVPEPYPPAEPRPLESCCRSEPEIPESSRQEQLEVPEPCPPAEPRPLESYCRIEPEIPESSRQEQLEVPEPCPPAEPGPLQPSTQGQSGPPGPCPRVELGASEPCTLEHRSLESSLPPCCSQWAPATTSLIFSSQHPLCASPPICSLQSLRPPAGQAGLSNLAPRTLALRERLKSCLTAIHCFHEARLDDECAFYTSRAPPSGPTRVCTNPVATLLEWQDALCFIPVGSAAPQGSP
inactive: [1] -0.008 | [2] 0.12 | [3] 0.024 | [4] 0.057 | [5] 0.096

TRMT12 (UniProt Q53H54)
UniProt Q53H54, sequence (Q53H54 whole entry, looked up): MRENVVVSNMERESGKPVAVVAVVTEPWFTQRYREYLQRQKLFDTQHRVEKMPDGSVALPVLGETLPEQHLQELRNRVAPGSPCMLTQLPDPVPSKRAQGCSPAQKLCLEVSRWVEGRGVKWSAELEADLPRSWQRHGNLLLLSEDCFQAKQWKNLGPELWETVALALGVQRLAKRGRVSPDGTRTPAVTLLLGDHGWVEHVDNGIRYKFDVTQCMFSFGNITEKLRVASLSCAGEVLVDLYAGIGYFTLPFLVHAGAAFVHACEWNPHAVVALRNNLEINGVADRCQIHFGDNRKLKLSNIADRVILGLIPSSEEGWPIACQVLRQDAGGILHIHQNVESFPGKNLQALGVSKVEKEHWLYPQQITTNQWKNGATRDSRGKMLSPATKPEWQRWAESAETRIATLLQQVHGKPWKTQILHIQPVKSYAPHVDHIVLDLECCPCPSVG
inactive: [1] 0.104 | [2] -0.023 | [3] -0.007 | [4] -0.061 | [5] 0.076

TYW3 (UniProt Q6IPR3)
UniProt Q6IPR3, sequence (Q6IPR3 whole entry, looked up): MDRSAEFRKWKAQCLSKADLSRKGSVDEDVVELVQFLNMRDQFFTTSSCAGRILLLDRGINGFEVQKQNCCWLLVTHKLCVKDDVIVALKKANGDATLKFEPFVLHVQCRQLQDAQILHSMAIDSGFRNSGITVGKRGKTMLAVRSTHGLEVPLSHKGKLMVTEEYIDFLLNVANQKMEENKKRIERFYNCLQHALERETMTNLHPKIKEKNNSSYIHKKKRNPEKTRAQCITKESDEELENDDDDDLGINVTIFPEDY
inactive: [1] 0.082 | [2] 0.006 | [3] 0.065 | [4] -0.029 | [5] -0.067

TDRD3 isoform 3 (UniProt Q9H7E2)
UniProt Q9H7E2, sequence (Q9H7E2 whole entry, looked up): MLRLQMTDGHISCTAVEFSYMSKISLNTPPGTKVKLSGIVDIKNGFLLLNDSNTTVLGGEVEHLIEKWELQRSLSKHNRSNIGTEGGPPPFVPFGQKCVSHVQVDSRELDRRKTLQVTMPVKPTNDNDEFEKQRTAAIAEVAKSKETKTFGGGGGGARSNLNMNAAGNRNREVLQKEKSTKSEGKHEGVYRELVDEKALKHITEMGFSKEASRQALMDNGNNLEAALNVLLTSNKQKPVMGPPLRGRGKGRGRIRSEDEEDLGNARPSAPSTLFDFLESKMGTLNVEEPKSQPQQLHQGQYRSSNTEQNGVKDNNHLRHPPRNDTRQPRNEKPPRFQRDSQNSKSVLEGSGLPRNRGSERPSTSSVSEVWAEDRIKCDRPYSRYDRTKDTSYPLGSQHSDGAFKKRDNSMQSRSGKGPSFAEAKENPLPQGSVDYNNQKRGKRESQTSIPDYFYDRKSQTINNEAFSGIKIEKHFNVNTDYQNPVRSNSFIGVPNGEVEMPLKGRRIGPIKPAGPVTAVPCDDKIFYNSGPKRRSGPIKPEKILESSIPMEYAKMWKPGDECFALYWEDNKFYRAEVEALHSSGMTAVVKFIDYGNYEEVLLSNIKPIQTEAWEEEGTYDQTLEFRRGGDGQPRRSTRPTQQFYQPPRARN
inactive: [1] 0.082 | [2] 0.037 | [3] 0.027 | [4] 0.065 | [5] -0.01

TTLL12 (UniProt Q14166)
UniProt Q14166, sequence (Q14166 whole entry, looked up): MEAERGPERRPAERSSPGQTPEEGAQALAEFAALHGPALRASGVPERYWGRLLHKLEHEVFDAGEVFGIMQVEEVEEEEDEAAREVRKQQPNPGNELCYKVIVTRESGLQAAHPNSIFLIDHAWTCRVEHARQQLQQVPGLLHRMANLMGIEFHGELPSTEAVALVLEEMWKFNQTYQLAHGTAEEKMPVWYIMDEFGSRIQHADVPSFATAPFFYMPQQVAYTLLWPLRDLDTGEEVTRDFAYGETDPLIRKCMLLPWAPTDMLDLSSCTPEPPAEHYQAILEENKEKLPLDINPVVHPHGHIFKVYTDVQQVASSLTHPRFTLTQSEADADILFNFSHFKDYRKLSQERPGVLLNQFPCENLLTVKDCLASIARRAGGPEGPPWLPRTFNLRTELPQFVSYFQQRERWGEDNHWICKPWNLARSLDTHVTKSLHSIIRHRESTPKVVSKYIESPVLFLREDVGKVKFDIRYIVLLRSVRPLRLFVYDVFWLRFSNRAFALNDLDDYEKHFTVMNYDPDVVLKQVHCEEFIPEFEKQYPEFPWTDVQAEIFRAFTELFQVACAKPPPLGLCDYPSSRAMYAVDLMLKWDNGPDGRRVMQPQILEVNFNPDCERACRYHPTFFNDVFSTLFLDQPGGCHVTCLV
inactive: [1] -0.004 | [2] 0.013 | [3] 0.011 | [4] 0.015 | [5] 0.033

TESC (UniProt Q96BS2)
UniProt Q96BS2, sequence (Q96BS2 whole entry, looked up): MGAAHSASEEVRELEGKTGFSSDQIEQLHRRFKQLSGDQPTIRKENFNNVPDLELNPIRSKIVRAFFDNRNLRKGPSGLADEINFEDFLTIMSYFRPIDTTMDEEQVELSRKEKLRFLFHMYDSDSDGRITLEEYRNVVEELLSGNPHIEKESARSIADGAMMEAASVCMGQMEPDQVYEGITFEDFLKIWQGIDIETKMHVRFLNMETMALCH
inactive: [1] 0.034 | [2] -0.131 | [3] -0.001 | [4] 0.004 | [5] 0.016

TMEM70 (UniProt Q9BUB7)
UniProt Q9BUB7, sequence (Q9BUB7 whole entry, looked up): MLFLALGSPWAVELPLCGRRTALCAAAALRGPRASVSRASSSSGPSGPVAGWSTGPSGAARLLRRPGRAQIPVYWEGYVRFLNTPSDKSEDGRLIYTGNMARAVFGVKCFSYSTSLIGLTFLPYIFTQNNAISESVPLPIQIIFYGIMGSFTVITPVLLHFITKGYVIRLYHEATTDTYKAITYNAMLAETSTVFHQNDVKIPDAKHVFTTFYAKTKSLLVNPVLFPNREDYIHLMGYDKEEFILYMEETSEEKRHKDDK
inactive: [1] -0.029 | [2] 0.045 | [3] 0.021 | [4] 0.013 | [5] -0.083
